Each structure is given as a SMILES string. Results filed as inconclusive are left out. Active and inactive are the calls of the source. The calls were made as follows: active = hit-call score of the fitted dose curve at least 0.9, where 1 is the maximum; inconclusive = response in the unintended direction; inactive = score below 0.9.

In PubChem BioAssay (EPA / NIEHS) one finds outcome and AC50 data, which are given here for 16 compounds.

The test system of this assay is Sodium/Iodide Symporter (NIS), SLC5A5 (gene 6528). Briefly: CPHEA_Stoker_NIS_Inhibition_RAIU: CPHEA's Radioactive Iodide Uptake (RAIU) Assay for Sodium/Iodide Symporter (NIS) Inhibition, Stoker and Laws Labs (AID 2283841). As to the method: CPHEA_Stoker_NIS is a cell-based, single-readout assay that uses hNIS-HEK293T-EPA, a novel human kidney cell line expressing human NIS, with measurements taken at 2 hours after chemical dosing in a 96-well plate. This radioactive iodide uptake (RAIU) assay is used to identify inhibitors of NIS-mediated iodide uptake. A parallel cytoxicity assay (Cell Titer Glo, Promega) was also run in the same cell line.CPHEA_Stoker_NIS_Inhibition_RAIU is one of 2 assay components measured from the CPHEA_Stoker_NIS assay. It is designed to make measurements of radioactive substrate uptake to understand transporter function, as detected with 125-i signals by MicroBeta radioactivity plate reader technology.Data from the assay component CPHEA_Stoker_NIS_Inhibition_RAIU was analyzed at the endpoint, CPHEA_Stoker_NIS_Inhibition_RAIU, in the positive analysis fitting direction relative to DMSO as the negative control and baseline of activity. Measures of radioactive substrate uptake for loss-of-signal activity can be used to understand the effects on transporter function at the pathway level as they relate to the sodium-iodide symporter, gene SLC5A5. To generalize the intended target to other relatable targets, this assay endpoint is annotated to the transporter intended target family, where the subfamily is sodium-iodide symporter (NIS).
hNIS-HEK293T-EPA cells were seeded with a MultiFlo FX dispenser (BioTek, Winooski, VT) into ScintiPlate-96 microplates (Perkin Elmer, Waltham, MA) at a density of 4.0x10^4 cells per well in 200uL growth media and incubated for 40 hours before experimentation. On day of the assay, carrier-free 125I (Perkin-Elmer, Waltham, MA; specific activity: 17.4Ci/mg) was diluted with Hanks' balanced salt solution (Sigma, St. Louis, MO) supplemented with 10mM HEPES (uptake buffer; pH 7.4) at 5uCi/mL (288pg 125I/mL uptake buffer; 2.30nM). The assay was initiated by washing cells twice with 200uL uptake buffer using a 96-well Tecan HydroSpeed plate washer (Tecan, Mannedorf, Switzerland). Uptake buffer (59.7uL) was then added back to each well. Chemical samples (350nL at 200X) were administered using the HDR tool as previously described to achieve a 1X chemical/0.5% final DMSO concentration with subsequent addition of 10uL of 125I dilution (final [125I]: 329pM; 2.88pg/well) for a final reaction volume of 70uL/well. Cells were incubated at room temperature for 2 hours and then washed twice with 200uL ice cold uptake buffer. All uptake buffer was aspirated from wells, plates were sealed, and read on a MicroBeta2 plate reader (Perkin Elmer, Waltham, MA) using a detection protocol to measure CPM corresponding to intracellular 125I concentration. Each chemical concentration (0.001, 0.01, 0.1, 1.0, 10, and 100uM) was assayed in triplicate with three independent biological replicate plates (3 sequential cell passages). Additionally, a concentration response of NaClO4 (0.001, 0.01, 0.1, 1.0, 10, and 100uM) served as a positive control inhibition curve on each RAIU assay plate. DMSO control wells were assayed on each plate as a measure of maximum iodide uptake for normalization and determination of intra- and inter-assay variation. (Toxicol In Vitro, 2017, 40:66-78).
Regarding `Cc1ccc(S)cc1`, the result was inactive.
Still for that read-out and setting: as for `O=C1c2ccccc2C(=O)N1SC1CCCCC1`, the entry is “inactive”.
`CSc1nc(NC2CC2)nc(NC(C)(C)C)n1`: the half-maximal activity concentration (AC50) is 10 µM (active).
Consider `CCCCCCCCCCCCCCCCCC(=O)OCC(CC)CCCC` (stereo unspecified), for which the outcome was inactive.
The same measure, in the same setting: as for `CCCCCCCCC`, the entry is “inactive”.
For the compound `O=c1cc(-c2ccccc2)oc2cc(O)cc(O)c12`, the result was inactive.
In the case of `CC(C)C[C@H]1C(=O)N2CCC[C@H]2[C@]2(O)O[C@](NC(=O)[C@@H]3C=C4c5cccc6[nH]c(Br)c(c56)C[C@H]4N(C)C3)(C(C)C)C(=O)N12`, the result was inactive.
As for `BrC1CCC(Br)C(Br)CCC(Br)C(Br)CCC1Br` (stereo unspecified), the result was inactive.
Same read-out and setting: as for `CCN(CC)CCOC(=O)c1ccc(N)cc1`, the entry is “inactive”; as for `CCN(CC)c1ccc2c(-c3ccccc3C(=O)O)c3ccc(=[N+](CC)CC)cc-3oc2c1`, “inactive”; as for `CC(C)=CCCC(C)=CCCC(C)=CCO`, “inactive”.
Still for that read-out and setting: as for `COc1cc(C(C)(C)C)c(O)c(C(C)(C)C)c1`, the entry is “inactive”; as for `c1ccc(CCCc2ccccn2)cc1`, “inactive”.
Still for that read-out and setting: the result for `c1ccc2[nH]ccc2c1` reads “inactive”; that for `CCCCCCCCCCCCCOS(=O)(=O)O`, “inactive”.
For `Cc1ccc(O)c(C(C)(C)C)c1`, the outcome was inactive.
